Results on nine compounds are retold here after PubChem BioAssay (EPA / NIEHS).

For one experiment, the system named is IYD (gene 389434). Nature of the experiment: CCTE_GLTED_hIYD: CCTE's human Iodotyrosine Deiodinase (xIYD) Inhibition Assay, Great Lakes Toxicology and Ecology Division (GLTED) Lab (AID 2284317; active = hit-call score of the fitted dose curve at least 0.9, where 1 is the maximum;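 also: cell-free human IYD enzyme made in baculovirus insect cells; iodide freed from monoiodotyrosine measured by cerium arsenite color change at 420 nm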). The method in brief: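 Deiodination of MIT by insect-cell-produced human IYD is measured after a 3 h incubation with test chemical. Free iodide passes through a Dowex column and accelerates Sandell-Kolthoff Ce4+ reduction, read at 420 nm; run in triplicate.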

Experiment [1] is described as follows: CCTE_Deisenroth_H295R-HTRF_384WELL_ESTRADIOL: CCTE's H295R-HTRF Assay Evaluation of Estradiol Concentration, Deisenroth Lab (AID 2284361). The conditions noted are these: actives raise or lower the signal. In outline:
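Estradiol secreted into medium by H295R adrenocortical cells, quantified by HTRF after 48 h dosing over a nine-point 0.001 - 100 uM final range; gain or loss versus DMSO. Parallel ATP-luminescence viability readout; n=5 experiments.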
(In TR-FRET formats the signal depends on donor and acceptor labels being close together.)

Experiment [2] is described as follows: CCTE_Deisenroth_H295R-HTRF_384WELL_TESTOSTERONE: CCTE's H295R-HTRF Assay Evaluation of Testosterone Concentration, Deisenroth Lab (AID 2284373). The conditions noted are these: actives raise or lower the signal. In outline: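 Testosterone secreted into medium was quantified by direct HTRF immunoassay after a 48 h treatment of H295R adrenocortical cells (nine concentrations, 0.001–100 uM final). Gain or loss fitted relative to DMSO; CellTiter-Glo viability read on same plates.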

Experiment [3] is described as follows: CCTE_Deisenroth_H295R-HTRF_384WELL_CTOX: Cytotoxicity Assessment in CCTE's H295R-HTRF Assay, Deisenroth Lab (AID 2284380; active = hit-call score of the fitted dose curve at least 0.9, where 1 is the maximum). In outline:
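Luminescent ATP viability readout (CellTiter-Glo 2.0), multiplexed on plates used for hormone sampling, after 48 h chemical exposure. Human H295R cells; final concentrations 0.001–100 uM in nine steps, technical triplicates, five experiments; DMSO baseline.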

Experiment [4] in a line: CCTE_Deisenroth_5AR_NBTE_donor: CCTE's 5alpha-reductase NanoBRET Target Engagement Assay […], Deisenroth Lab (AID 2284319). The conditions noted are these: actives raise or lower the signal. The method in brief: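 SRD5A2-NanoLuc, HEK293T, 20 h expression. Chemical 10 nM - 29.9 uM, 8 conc, duplicate; 3 h preincubation + 2 h testosterone tracer. Nano-Glo substrate plus extracellular NanoLuc inhibitor; donor lum 460 nm. DMSO baseline, bidirectional fit.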
(In general: BRET reads energy transfer from a luciferase to a nearby fluorophore.)

Another experiment relates to SRD5A2 (gene 6716). Nature of the experiment: CCTE_Deisenroth_5AR_NBTE_ratio: CCTE's 5alpha-reductase NanoBRET Target Engagement Assay - Ratio, Deisenroth Lab (AID 2284322). The conditions noted are these: actives raise or lower the signal. In outline:
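HEK293T cells transiently expressing an SRD5A2-NanoLuc fusion (20 h post-transfection) were exposed to test chemical (10 nM - 29.9 uM, 8 points) for 3 h, then testosterone tracer for a further 2 h. Acceptor/donor BRET ratio was fitted bidirectionally against DMSO baseline.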

Experiment [5] relates to Brachyury (BRA) Protein Expression, Deisenroth Lab, TBXT (gene 6862). Nature of the experiment: CCTE_Deisenroth_DEVTOX-GLR_legacy_Bra: (Legacy) CCTE's DevTox GLR-Endo Assay Evaluation of Brachyury (BRA) Protein Expression, Deisenroth Lab (AID 2284329). In outline:
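Readout: percent Bra+ cells by high-content fluorescence imaging, Bra+ meaning mean intensity 5x BMAD over pluripotent control median. RUES2-GLR cells dosed twice over 48 h differentiation; DMSO-control median subtracted before concentration-response fitting.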

The subject of experiment [6] is SRY-box transcription factor 17 (SOX17) Protein Expression, Deisenroth Lab, SOX17 (gene 64321). Kind of experiment: CCTE_Deisenroth_DEVTOX-GLR_legacy_Sox17: (Legacy) CCTE's DevTox GLR-Endo Assay Evaluation of SRY-box transcription factor 17 (SOX17) Protein Expression, Deisenroth Lab (AID 2284341). The conditions noted are these: actives raise or lower the signal. The method in brief: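 Endoderm-differentiation readout in RUES2-GLR human pluripotent cells at 48 h, concentrations spanning 1 nM - 200 uM. Sox17-positive cells divided by total cell count; gain or loss relative to DMSO solvent control, n=4 experimental replicates.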

Experiment [7] has as its system SRY-box transcription factor 2 (SOX2) Protein Expression, Deisenroth Lab, SOX2 (gene 6657). Nature of the experiment: CCTE_Deisenroth_DEVTOX-GLR_legacy_Sox2: (Legacy) CCTE's DevTox GLR-Endo Assay Evaluation of SRY-box transcription factor 2 (SOX2) Protein Expression, Deisenroth Lab (AID 2284346). In outline:
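Read-out: fraction of Sox2+ cells by high-content fluorescence imaging of fixed RUES2-GLR cells after 48 h differentiation with two 24 h-spaced exposures. Positivity cutoff 5x BMAD above endoderm control median; 0.2% DMSO median subtracted.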

The subject of the next experiment is SERPINA7 (gene 6906). Nature of the experiment: CCTE_GLTED_hTBG: CCTE's human Thyroxine-binding Globulin (TBG) Inhibition Assay, Great Lakes Toxicology and Ecology Division (GLTED) Lab (AID 2284343; active = hit-call score of the fitted dose curve at least 0.9, where 1 is the maximum;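 also: active chemicals lower fluorescence versus DMSO baseline by displacing probe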). In outline:
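Human thyroxine-binding globulin was exposed to each chemical for 2 hours, during which the ANSA probe could be displaced. Fluorescence was then measured at 380/475 nm, and loss of signal was analysed relative to DMSO.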

Experiment [8] is described as follows: TAMU_PeakParms_SingleDonor1434_Asystole: Texas A&M University (TAMU) 1.5-hr Human Induced Pluripotent Stem Cell (iPSC)-derived Cardiomyocytes Calcium (Ca+2) Flux Assay for Cardiotoxicity: Asystole (quiescence of beating) (AID 2284328; active = hit-call score of the fitted dose curve at least 0.9, where 1 is the maximum). In outline: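 Donor 1434 iPSC-cardiomyocytes exposed 90 min at 37C, 5% CO2, to 0.2, 1, 10 and 100 uM in 0.5% DMSO. Ca2+ dye fluorescence gave average peak frequency; POD is EC95, a 95% beat-rate drop versus controls.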

Experiment [9] in a line: IUF_NPC1_cytotoxicity_72hr: Cytotoxicity Assessment at 72 hours in the Leibniz Research Institute for Environmental Medicine (IUF) Neural Progenitor Cell Proliferation Assay (NPC1) (AID 2284332; active = hit-call score of the fitted dose curve at least 0.9, where 1 is the maximum;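 also: rising LDH signal means more cytotoxicity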). The method in brief:
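Membrane-integrity loss is scored from LDH released into the medium, detected as resorufin fluorescence, with activity fitted upward relative to baseline. Test material stays on human fetal-derived progenitor spheres for 72 h.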

Inconclusive results are not listed. A structure can be active in one record and inactive in another. Calls of active or inactive are those of the source. The calls were made as follows, unless noted: active = hit-call score of the fitted dose curve at least 0.9, where 1 is the maximum; inactive = score below 0.9.

One may read the AC50 as the midpoint of the concentration-response curve, whichever way the signal moves.

Turning to `CCOC(=O)O[C@H](C)OC(=O)c1ccc2c(c1)cc(C(=O)NC1CCN(C(C)C)CC1)n2Cc1cc(-c2ccc(Cl)s2)on1`, the AC50 with IYD (gene 389434) was 56.4 µM (active).
For the compound `CC(=O)N1CCN(c2ccc(OC[C@H]3CO[C@](Cn4ccnc4)(c4ccc(Cl)cc4Cl)O3)cc2)CC1`, the compound was classed as inactive in experiment [1] and in [3]. Moreover, the AC50 in [2] was 0.947 µM (active).
As for `CO[C@H]1/C=C/O[C@@]2(C)Oc3c(C)c(O)c4c(O)c(c(/C=N/N5CCN(C)CC5)c(O)c4c3C2=O)NC(=O)/C(C)=C\C=C\[C@H](C)[C@H](O)[C@@H](C)[C@@H](O)[C@@H](C)[C@H](OC(C)=O)[C@@H]1C`, the AC50 in experiment [4] was 50 µM (active); in the experiment on SRD5A2 (gene 6716), 54.3 µM (active); in experiment [5], 89.7 µM (active); in [6], 72.4 µM (active). Further, in [7], the compound was classed as inactive.
As for `CCCCCc1ccc(N)cc1`, in the experiment on SERPINA7 (gene 6906), the AC50 is 29.9 µM (active).
With `CCN(CC)C(=O)c1cc(S(=O)(=O)Cc2ccccc2)c(N2CCC(c3ccccc3)CC2)cc1N(CC)CCN(C)C`, in experiment [4], the AC50 is 10 µM (active) and the compound was classed as inactive. For the same compound, in the experiment with SRD5A2 (gene 6716), the AC50 is 17.3 µM (active) and the result was inactive.
`Clc1ccccc1C(c1ccccc1)(c1ccccc1)n1ccnc1`: the AC50 in experiment [1] was 0.129 µM (active); in experiment [2], 0.117 µM (active). Also, the call in experiment [3] was inactive.
Take `CN(C)c1ccc(C(=C2C=CC(=[N+](C)C)C=C2)c2ccc(N(C)C)cc2)cc1`: the call in the experiment on IYD (gene 389434) was inactive. In addition, the AC50 was 12.6 µM (active) in experiment [4], 0.593 µM (active) in the experiment with SRD5A2 (gene 6716), 0.589 µM (active) in experiment [8] and 50 µM (active) in the experiment on SERPINA7 (gene 6906).
On to `CC(C)(c1cc(Br)c(O)c(Br)c1)c1cc(Br)c(O)c(Br)c1`, for which the results for the AC50 in the experiment with IYD (gene 389434) and in the experiment with SERPINA7 (gene 6906) were 66.2 µM (active) and 2.16 µM (active), respectively. Besides, the outcome in experiment [8] and in experiment [9] was inactive.
For `CN(C[C@@H](CC[N+]12CCC(C3CCCCC3)(CC1)CC2)c1ccc(Cl)c(Cl)c1)C(=O)c1cc(C(F)(F)F)cc(C(F)(F)F)c1`, the results for the concentration at half-maximal activity (AC50) (in the experiment on IYD (gene 389434); in [4]; in the experiment on SRD5A2 (gene 6716)) were 45.2 µM (active), 19.7 µM (active) and 76 µM (active), respectively.
